Measured values reported in PubChem BioAssay (NCI).
About 83,000 compounds went through this panel and 20% of them were active in at least one assay; those are over-represented in the sample as a whole.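 Values shown are percent growth following 48 h exposure of cells in 96-well plates to a single concentration of compound; below 10 was considered active.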 Unmarked numbers belong to inactive results.

The molecules below were run on HL-60(TB) leukemia (assay: NCI-60 one-dose screen, 48 h (100 = growth as untreated, 0 = no growth, -100 = all killed)). Details: 10 µM unless noted.

Row | Compound | growth
1 | COc1ccc(/C=C/C(=C/c2c(O)[nH]c3cc(Br)ccc23)N=O)cc1 | 119%
2 | CC(c1ccccn1)C(C)(O)C(C)c1ccccn1 (stereo not drawn) | 69.8%
3 | Cc1ccc(Sc2nnc(/N=C3\C(=O)Nc4ccccc43)s2)cc1 | 95.9%
